# Reference: PubChem BioAssay (Tox21)
# Inconclusive results are not listed. A call without a number means that no potency is given here. Values without a mark were called inactive. The source made the active and inactive calls. Unless noted, calls follow the shape of the dose curve; as a rule, active = well fitted curve in the direction sought with a large enough effect in the repeat runs; inconclusive = weak or mixed curves; inactive = no such curve, though single readings can be large; an effect the other way counts as inactive or inconclusive.
# Tests used:
# [1] = qHTS assay to identify aromatase inhibitors - cell viability counter screen (AID 743084);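 also: cells stimulated with testosterone during compound exposure; nearly all actives have a fitted effect of over 55% in size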
# [2] = target: Aryl hydrocarbon receptor (Homo sapiens) (UniProt P35869); assay: qHTS assay to identify small molecule that activate the aryl hydrocarbon receptor (AhR) signaling pathway (AID 743085); also: nearly all actives have a fitted effect of over 15% in size; also: potency is read from the fitted curve at half-maximal effect;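 as to activation: HG2L7.5c1 human HepG2 liver cells with stably integrated DRE-driven firefly reporter; series mostly up to about 70 µM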
# Procedure, shortened: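 Measured in HG2L7.5c1 cells: CellTiter-Fluor signal (30 min incubation, 37C) for viability, then luciferase luminescence (30 min, room temperature). Compound contact time was 24 h at 37C, following a 5 h pre-incubation.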
# [3] = qHTS assay to identify small molecule that activate the aryl hydrocarbon receptor (AhR) signaling pathway - cell viability counter screen (AID 743086);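 also: HepG2 liver cells carrying the AhR DRE luciferase reporter; series mostly up to about 70 µM; nearly all actives have a fitted effect of over 45% in size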
# Procedure, shortened: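 HepG2-AhR-luc (HG2L7.5c1) cells, 4000/well, treated 24 h at 37 C with compound; viability measured as CellTiter-Fluor fluorescence after 30 min in the same wells as the luciferase read.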
# [4] = target: Peroxisome proliferator-activated receptor gamma (Homo sapiens) (UniProt P37231); assay: qHTS assay to identify small molecule agonists of the peroxisome proliferator-activated receptor gamma (PPARg) signaling pathway (AID 743094; active = well fitted activation curve with a large enough effect in the signal ratio in the repeat runs, not every such curve was filed as active; the % refers to the signal ratio)
# Procedure, shortened: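 Fluorescence-based beta-lactamase readout in HEK293H PPARg UAS-bla cells after 17 h compound exposure (37C) and 1 h B/G FRET substrate incubation at room temperature.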
# [5] = target: Peroxisome proliferator-activated receptor gamma (Homo sapiens) (UniProt P37231); assay: qHTS assay to identify small molecule antagonists of the peroxisome proliferator-activated receptor gamma (PPARg) signaling pathway (AID 743191; calls by dose curve; also: series mostly up to about 63 µM; nearly all actives have a fitted effect of over 30% in size)
# Procedure, shortened: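 GeneBLAzer PPARg UAS-bla HEK293H cells, 5 h post-plating, exposed to compounds 17 h at 37C. LiveBLAzer B/G FRET substrate added for 1 h at room temperature; beta-lactamase reporter read by fluorescence intensity.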
# [6] = qHTS assay to identify small molecule antagonists of the peroxisome proliferator-activated receptor gamma (PPARg) signaling pathway - cell viability counter screen (AID 743194); also: nearly all actives have a fitted effect of over 55% in size
# Procedure, shortened: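 Cytotoxicity counter screen in PPARg-bla HEK293H cells, same wells as reporter assay. Compounds plus 50 nM rosiglitazone (final) for 17 h at 37 C, then viability read by CellTiter-Glo luminescence.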
# [7] = qHTS assay for small molecule agonists of the antioxidant response element (ARE) signaling pathway (AID 743202; active = well fitted activation curve with a large enough effect in the signal ratio in the repeat runs, not every such curve was filed as active; the % refers to the signal ratio)
# Procedure, shortened: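 HepG2 ARE-bla cells; 16 h treatment at 37 C; FRET-based beta-lactamase fluorescence read after 2 h substrate incubation at room temperature.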
# [8] = qHTS assay for small molecule activators of the heat shock response signaling pathway - cell viability counter screen (AID 743209); also: nearly all actives have a fitted effect of over 50% in size
# Procedure, shortened: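 To flag cytotoxic compounds, HSE-bla HeLa cells plated at 1500 cells/well were dosed for 5 h at 37 C, followed by the reporter FRET read and then CellTiter-Glo, with luminescence recorded 30 min after reagent addition.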
# [9] = qHTS assay for small molecule activators of the heat shock response signaling pathway (AID 743210; active = well fitted activation curve with a large enough effect in the signal ratio in the repeat runs, with a control signal flat, not every such curve was filed as active; the % refers to the signal ratio;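 also: HeLa cells with beta-lactamase reporter driven by heat shock elements; series mostly up to about 63 µM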)
# Procedure, shortened: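 Following overnight attachment, HSE-bla HeLa cells received test compounds for 5 h at 37 C; beta-lactamase activity was then detected via FRET substrate fluorescence.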
# [10] = qHTS assay to identify small molecule agonists of the peroxisome proliferator-activated receptor delta (PPARd) signaling pathway - cell viability counter screen (AID 743211); also: nearly all actives have a fitted effect of over 55% in size
# Procedure, shortened: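 Following 5 h plating at 37 C and 5% CO2, PPARd UAS-bla HEK293H cells took up test compounds for 17 h. Viability was quantified by luminescence 30 min after CellTiter-Glo addition at room temperature.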
# [11] = qHTS assay to identify small molecule antagonists of the peroxisome proliferator-activated receptor delta (PPARd) signaling pathway - cell viability counter screen (AID 743213); also: nearly all actives have a fitted effect of over 50% in size
# Procedure, shortened: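 HEK293H PPARd UAS-bla cells, 5 h pre-incubation, compound + L165041 300 nM final, 17 h 37 C; B/G FRET substrate 2 h RT; then CellTiter-Glo 30 min RT, luminescence.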
# [12] = target: Peroxisome proliferator-activated receptor delta (Homo sapiens) (UniProt Q03181); assay: qHTS assay to identify small molecule antagonists of the peroxisome proliferator-activated receptor delta (PPARd) signaling pathway (AID 743215; active = well fitted inhibition curve with a large enough effect in the signal ratio in the repeat runs, not every such curve was filed as active; the % refers to the signal ratio;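 also: cells stimulated with agonist L165041 at 300 nM final during compound exposure; series mostly up to about 62 µM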)
# Procedure, shortened: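 Screen format: qHTS, antagonist mode. HEK293H PPARd-bla cells received compound and 300 nM L165041 (final), 17 h, 37 C. Beta-lactamase detected via FRET substrate fluorescence, 2 h, room temperature.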
# [13] = target: Bile acid receptor (Homo sapiens) (UniProt Q96RI1); assay: qHTS assay to identify small molecule antagonists of the farnesoid-X-receptor (FXR) signaling pathway (AID 743217; active = well fitted inhibition curve with a large enough effect in the signal ratio in the repeat runs, not every such curve was filed as active; the % refers to the signal ratio)
# Procedure, shortened: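 Quantitative HTS, beta-lactamase reporter format: FXR-UAS-bla HEK 293T cells co-treated 16 h at 37 °C with compounds and 50 uM final chenodeoxycholic acid, then read by B/G FRET fluorescence.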
# [14] = qHTS assay to identify small molecule agonists of the farnesoid-X-receptor (FXR) signaling pathway - cell viability counter screen (AID 743218); also: nearly all actives have a fitted effect of over 45% in size
# Procedure, shortened: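 Same-well cytotoxicity check on FXR-UAS-bla HEK 293T cells: 5 h attachment, 16 h compound at 37 C, CellTiter-Glo luminescence read at room temperature after 30 min.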
# [15] = target: Bile acid receptor (Homo sapiens) (UniProt Q96RI1); assay: qHTS assay to identify small molecule agonists of the farnesoid-X-receptor (FXR) signaling pathway (AID 743220; active = well fitted activation curve with a large enough effect in the signal ratio in the repeat runs, not every such curve was filed as active; the % refers to the signal ratio)
# Procedure, shortened: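 FXR-UAS-bla HEK 293T cells carrying a UAS-driven beta-lactamase reporter were plated for 5 h at 37C/5% CO2, then exposed to DMSO-dissolved Tox21 10K compounds for 16 h at 37C. A LiveBLAzer B/G FRET substrate was loaded for 2 h at room temperature before fluorescence reading.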
# [16] = qHTS assay to identify small molecule antagonists of the farnesoid-X-receptor (FXR) signaling pathway - cell viability counter screen (AID 743221; active = well fitted cell-killing curve with a large enough effect in the repeat runs, not every such curve was filed as active; also: nearly all actives have a fitted effect of over 50% in size)
# Procedure, shortened: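 Compound effects on cell number were measured as CellTiter-Glo luminescence in HEK 293T cells expressing FXR-UAS-bla, after 16 h at 37 C with 50 uM CDCA (final).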
# [17] = qHTS assay for small molecule agonists of the antioxidant response element (ARE) signaling pathway - cell viability counter screen (AID 743203; calls by dose curve; also: nearly all actives have a fitted effect of over 55% in size)
# Procedure, shortened: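 Parallel cytotoxicity read-out for the ARE-bla screen: HepG2 reporter cells, 16 hrs with compounds, then CellTiter-Glo luminescence.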
# [18] = target: Vitamin D3 receptor (Homo sapiens) (UniProt P11473); assay: qHTS assay to identify small molecule agonists of the vitamin D receptor (VDR) signaling pathway (AID 743222; calls by dose curve)
# Procedure, shortened: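 Using LiveBLAzer B/G FRET detection, agonism was scored in VDR-bla cells exposed overnight (16 h, 37C) to DMSO-dissolved compounds; substrate incubation was 2 h at room temperature.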
# [19] = target: Vitamin D3 receptor (Homo sapiens) (UniProt P11473); assay: qHTS assay to identify small molecule antagonists of the vitamin D receptor (VDR) signaling pathway (AID 743223; active = well fitted inhibition curve with a large enough effect in the signal ratio in the repeat runs, not every such curve was filed as active; the % refers to the signal ratio)
# Procedure, shortened: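 Beta-lactamase activity in VDR-bla cells is measured by FRET substrate fluorescence (2 h, room temperature) after cells spend 16 h at 37C with test compound and 3 nM final 1alpha,25-dihydroxyvitamin D3.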
# [20] = target: Peroxisome proliferator-activated receptor delta (Homo sapiens) (UniProt Q03181); assay: qHTS assay to identify small molecule agonists of the peroxisome proliferator-activated receptor delta (PPARd) signaling pathway (AID 743212; calls by dose curve)
# Procedure, shortened: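 Tox21 library screened in GeneBLAzer PPARd UAS-bla HEK293H cells. After compound treatment at 37 C, a FRET-based beta-lactamase substrate was applied for 2 h and fluorescence recorded.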
# Chain of Peroxisome proliferator-activated receptor gamma (Homo sapiens) (P37231 whole entry, looked up): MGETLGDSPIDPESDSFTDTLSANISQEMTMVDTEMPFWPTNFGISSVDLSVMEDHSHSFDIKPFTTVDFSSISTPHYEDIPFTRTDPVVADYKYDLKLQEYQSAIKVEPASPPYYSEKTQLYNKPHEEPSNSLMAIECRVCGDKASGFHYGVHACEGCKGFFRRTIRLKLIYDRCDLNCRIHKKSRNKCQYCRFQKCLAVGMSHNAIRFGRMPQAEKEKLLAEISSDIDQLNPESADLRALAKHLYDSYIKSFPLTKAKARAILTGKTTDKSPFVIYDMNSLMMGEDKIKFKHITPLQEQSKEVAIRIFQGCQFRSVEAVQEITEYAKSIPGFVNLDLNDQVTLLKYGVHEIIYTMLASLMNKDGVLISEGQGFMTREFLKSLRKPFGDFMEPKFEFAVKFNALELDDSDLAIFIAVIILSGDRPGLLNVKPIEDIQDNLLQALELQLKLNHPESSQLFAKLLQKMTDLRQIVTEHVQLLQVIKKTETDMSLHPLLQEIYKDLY
# Chain of Peroxisome proliferator-activated receptor delta (Homo sapiens) (Q03181 whole entry, looked up): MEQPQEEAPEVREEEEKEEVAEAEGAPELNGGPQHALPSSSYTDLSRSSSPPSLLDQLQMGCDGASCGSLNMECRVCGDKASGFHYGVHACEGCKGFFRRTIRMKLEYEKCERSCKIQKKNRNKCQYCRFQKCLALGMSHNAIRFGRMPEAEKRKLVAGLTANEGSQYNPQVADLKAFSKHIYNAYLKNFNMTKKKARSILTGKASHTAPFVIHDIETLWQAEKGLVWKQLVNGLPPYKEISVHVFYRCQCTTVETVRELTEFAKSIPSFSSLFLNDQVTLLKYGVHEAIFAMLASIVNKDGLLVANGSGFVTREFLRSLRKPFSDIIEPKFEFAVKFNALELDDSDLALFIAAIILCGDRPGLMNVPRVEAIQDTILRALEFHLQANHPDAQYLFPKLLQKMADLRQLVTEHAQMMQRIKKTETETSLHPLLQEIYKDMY
# Chain of Aryl hydrocarbon receptor (Homo sapiens) (P35869 whole entry, looked up): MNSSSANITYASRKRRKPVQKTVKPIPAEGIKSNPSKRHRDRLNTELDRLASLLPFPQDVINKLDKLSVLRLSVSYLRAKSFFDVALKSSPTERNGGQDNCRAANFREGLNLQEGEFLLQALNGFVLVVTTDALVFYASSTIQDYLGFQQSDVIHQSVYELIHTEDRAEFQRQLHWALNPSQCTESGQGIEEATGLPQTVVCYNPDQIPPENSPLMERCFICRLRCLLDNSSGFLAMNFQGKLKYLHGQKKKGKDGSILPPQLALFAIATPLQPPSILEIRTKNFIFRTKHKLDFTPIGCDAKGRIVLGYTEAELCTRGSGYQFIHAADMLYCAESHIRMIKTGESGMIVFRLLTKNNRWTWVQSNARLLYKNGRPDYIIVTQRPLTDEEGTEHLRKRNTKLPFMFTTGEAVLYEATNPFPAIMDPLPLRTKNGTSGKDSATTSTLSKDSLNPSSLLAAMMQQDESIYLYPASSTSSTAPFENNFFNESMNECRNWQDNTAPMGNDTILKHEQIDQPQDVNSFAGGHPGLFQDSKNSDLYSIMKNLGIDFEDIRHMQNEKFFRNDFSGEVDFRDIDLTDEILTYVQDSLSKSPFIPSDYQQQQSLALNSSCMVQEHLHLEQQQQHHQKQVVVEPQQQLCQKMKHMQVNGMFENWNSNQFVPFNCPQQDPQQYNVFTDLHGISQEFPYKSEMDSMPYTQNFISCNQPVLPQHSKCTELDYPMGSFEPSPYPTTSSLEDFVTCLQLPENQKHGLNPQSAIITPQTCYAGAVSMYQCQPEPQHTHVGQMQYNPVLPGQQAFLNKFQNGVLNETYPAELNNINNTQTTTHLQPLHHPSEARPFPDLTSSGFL
# Chain of Bile acid receptor (Homo sapiens) (Q96RI1 whole entry, looked up): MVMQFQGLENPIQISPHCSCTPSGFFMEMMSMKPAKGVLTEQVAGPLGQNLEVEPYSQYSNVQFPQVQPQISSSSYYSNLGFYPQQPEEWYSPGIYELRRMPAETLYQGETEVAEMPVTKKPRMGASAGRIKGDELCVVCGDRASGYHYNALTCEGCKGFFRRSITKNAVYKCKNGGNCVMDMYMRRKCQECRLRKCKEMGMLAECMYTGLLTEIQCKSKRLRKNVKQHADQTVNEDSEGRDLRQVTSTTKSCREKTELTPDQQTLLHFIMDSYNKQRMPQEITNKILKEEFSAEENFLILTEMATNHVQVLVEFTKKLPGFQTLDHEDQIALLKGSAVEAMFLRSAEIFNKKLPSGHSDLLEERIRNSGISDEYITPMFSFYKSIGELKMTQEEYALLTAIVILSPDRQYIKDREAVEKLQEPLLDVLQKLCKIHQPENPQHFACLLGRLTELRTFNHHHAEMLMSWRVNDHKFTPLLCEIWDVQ
# Chain of Vitamin D3 receptor (Homo sapiens) (P11473 whole entry, looked up): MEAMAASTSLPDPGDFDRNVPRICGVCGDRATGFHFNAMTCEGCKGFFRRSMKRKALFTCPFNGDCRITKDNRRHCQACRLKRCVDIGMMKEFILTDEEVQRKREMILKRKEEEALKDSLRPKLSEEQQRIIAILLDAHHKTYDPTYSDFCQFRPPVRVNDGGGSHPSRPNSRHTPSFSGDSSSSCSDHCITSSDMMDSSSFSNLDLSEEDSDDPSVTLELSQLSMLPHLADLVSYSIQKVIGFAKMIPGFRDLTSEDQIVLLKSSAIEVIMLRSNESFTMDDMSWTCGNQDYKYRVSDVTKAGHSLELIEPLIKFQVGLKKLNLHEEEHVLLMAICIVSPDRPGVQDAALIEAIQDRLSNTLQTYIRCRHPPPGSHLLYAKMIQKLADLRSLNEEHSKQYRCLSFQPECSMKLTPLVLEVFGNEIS
smiles,measurement,setting,value
CCOC(=O)CC(=O)c1cc(F)c(Cl)nc1Cl,Potency,[1],inactive
same,Potency,[2],inactive
same,Potency,[3],inactive
same,Potency,[4],inactive
same,Potency,[5],inactive
same,Potency,[6],inactive
same,Potency,[7],inactive
same,Potency,[8],inactive
same,outcome,[9],inactive
same,Potency,[10],inactive
same,Potency,[11],inactive
same,outcome,[12],inactive
same,outcome,[13],inactive
same,Potency,[14],inactive
same,outcome,[15],inactive
same,Potency,[16],inactive
CCN(CCO)CCCC(C)Nc1ccnc2cc(Cl)ccc12 (configuration not stated),Potency,[1],inactive
same,Potency,[2],inactive
same,Potency,[3],inactive
same,Potency,[4],inactive
same,"ratio activity, negative = inhibition",[5],-5.98% [at 5.95 µM]
same,"activity change, negative = cytotoxicity",[6],0.825% [at 5.95 µM]
same,activation,[7],-5.09% [at 8.36 µM]
same,"viability change, negative = cytotoxic",[17],-9.02% [at 8.36 µM]
same,"activity change, negative = cytotoxicity",[8],-18.6% [at 5.95 µM]
same,activation,[9],-0.125% [at 5.95 µM]
same,"activity change, negative = cytotoxicity",[10],9.74% [at 5.95 µM]
same,"viability change, negative = cytotoxic",[14],-0.758% [at 5.95 µM]
same,"activity change, negative = cytotoxicity",[16],10.2% [at 5.95 µM]
same,activation,[18],9.25% [at 6.01 µM]
same,"activity change, negative = inhibition",[19],-3.93% [at 6.95 µM]
CCCCc1cc2ccccc2c(OCCN(C)C)n1,Potency,[1],inactive
same,Potency,[2],inactive
same,Potency,[3],inactive
same,Potency,[4],inactive
same,Potency,[5],inactive
same,Potency,[6],inactive
same,Potency,[7],inactive
same,Potency,[17],inactive
same,Potency,[8],inactive
same,outcome,[9],inactive
same,outcome,[20],inactive
same,Potency,[11],inactive
same,outcome,[12],inactive
same,outcome,[13],inactive
same,Potency,[14],inactive
same,outcome,[15],inactive
same,Potency,[16],inactive
same,outcome,[18],inactive
same,Potency,[19],inactive
O=c1[nH]cnc2ccccc12,Potency,[1],inactive
same,Potency,[2],inactive
same,Potency,[3],inactive
same,Potency,[4],inactive
same,Potency,[5],inactive
same,Potency,[6],inactive
same,Potency,[7],inactive
same,Potency,[17],inactive
same,Potency,[8],inactive
same,outcome,[9],inactive
same,Potency,[10],inactive
same,outcome,[20],inactive
same,Potency,[11],inactive
same,outcome,[12],inactive
same,outcome,[13],inactive
same,Potency,[14],inactive
same,outcome,[15],inactive
same,Potency,[16],inactive
C1=Cc2ccccc2C1,Potency,[1],inactive
same,Potency,[2],27.3 µM (active)
same,Potency,[3],inactive
same,Potency,[4],inactive
same,Potency,[5],inactive
same,Potency,[6],inactive
same,Potency,[7],inactive
same,Potency,[17],inactive
same,outcome,[9],inactive
same,Potency,[10],inactive
same,outcome,[20],inactive
same,Potency,[11],inactive
same,outcome,[12],inactive
same,Potency,[14],inactive
same,Potency,[16],inactive
same,outcome,[18],inactive
same,Potency,[19],inactive
O=C1CCCCCO1,Potency,[1],inactive
same,Potency,[2],inactive
same,Potency,[3],inactive
same,Potency,[4],inactive
same,Potency,[5],inactive
same,Potency,[6],inactive
same,Potency,[7],inactive
same,Potency,[17],inactive
same,Potency,[8],inactive
same,outcome,[9],inactive
same,Potency,[10],inactive
same,Potency,[11],inactive
same,Potency,[14],inactive
same,Potency,[16],inactive
same,outcome,[18],inactive
same,Potency,[19],inactive
O=C(O)/C=C/c1cnc[nH]1,Potency,[1],inactive
same,Potency,[2],inactive
same,Potency,[3],inactive
same,Potency,[4],inactive
same,Potency,[5],inactive
same,Potency,[6],inactive
same,Potency,[7],inactive
same,Potency,[17],inactive
same,outcome,[9],inactive
same,Potency,[10],inactive
same,Potency,[11],inactive
same,Potency,[14],inactive
same,Potency,[16],inactive
same,outcome,[18],inactive
same,Potency,[19],inactive
CC(=O)c1c(C)c([N+](=O)[O-])c(C(C)(C)C)c([N+](=O)[O-])c1C,Potency,[1],inactive
same,Potency,[2],inactive
same,Potency,[3],inactive
same,Potency,[4],inactive
same,Potency,[5],inactive
same,Potency,[6],inactive
same,Potency,[7],inactive
same,Potency,[8],inactive
same,outcome,[9],inactive
same,Potency,[10],inactive
same,outcome,[20],inactive
same,outcome,[12],inactive
same,Potency,[14],inactive
same,outcome,[15],inactive
same,Potency,[16],inactive
same,outcome,[18],inactive
